About 5,000 (1.4%) of roughly 360,000 compounds were called active. For the sample, actives were picked, then their nearest neighbours and some compounds at random. A number with no mark means an inactive call.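 The calls were made as follows: active = inhibition of 50% or more, scaled per plate between neutral and stimulator controls; inactive = the rest.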

The nature of this test: blockers of Ca2+-induced mitochondrial swelling – biochemical, isolated mouse mitochondria, absorbance, primary screen (AID 602449).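 Also: 0% = DMSO wells given calcium and 100% = 1 mM EGTA wells.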 Particulars: 30 min, at 10 µM, active compounds read high.
Usually inhibition stands for the change of the read-out against control, counted positive when it falls. As for `O=[N+]([O-])c1ccc(Sc2n[nH]c(-c3ccco3)n2)nc1`, the inhibition was -1.5%.
Regarding `Fc1ccc2nc(Nc3nc4c(s3)CCCC4)sc2c1`, the inhibition is 5.3%.
Next, `COC(=O)c1ccccc1Sc1c(/C=N/OCc2ccc(Cl)cc2)c(C(F)(F)F)nn1C`: 2.3%; `Cc1nnc(SCC(=O)N2CCOCC2)[nH]c1=O`: 26.4%.
In the case of `COc1ccc(CNc2ncnc3ccccc23)cc1`, the inhibition was 70.5% (active).
Under `COc1ccc(/C=C2/SC(=O)N(CCCCCC(=O)Nc3ccccc3C(=O)O)C2=S)cc1` stands 60% (active); under `NS(=O)(=O)c1ccc(NC(=S)Nc2ccc(Br)c(Cl)c2)cc1`, 102% (active); under `CC(=O)N1CCC(N(C(=O)Nc2ccc(Cl)cc2)C(C)C)CC1`, 2.8%.
In the case of `COc1ccc(NC(=O)C(CC(C)C)NC(=O)C2CCC(C)CC2)cc1` (stereo not drawn), the inhibition is 0.1%.
Next, `O=C(c1ccncc1)N1CCN(S(=O)(=O)c2cccc([N+](=O)[O-])c2)CC1`: -0.5%; `Cc1nc2c(-c3ccccc3)c(C)[nH]n2c(=O)c1Cl`: -1%.
Next, `Fc1cccc(Cc2c(-c3cccc(Cl)c3)nc3ccc(Br)cn23)c1`: 2.5%.
`Cc1c[n+]([O-])ccc1[N+](=O)[O-]`: the inhibition was -0.3%.
For the molecule `CCCCNC(=O)CSc1nc2ccc(NC(=O)CSc3nnc(N)s3)cc2s1`, the inhibition was 15.3%.
Under `O=C(Nc1nnc(SCc2ccc(Cl)cc2Cl)s1)C1COc2ccccc2O1` (stereo not drawn) stands 70% (active); under `Nc1ncnc2c1ncn2[C@@H]1O[C@H](CNCc2cccn2-c2nccs2)[C@@H](O)[C@H]1O`, -2.5%.
Next, `O=C(CCl)Nc1ccc(Sc2ccc(NC(=O)CCl)cc2)cc1`: 6%.
For `CCc1cc2c(NC3CCCC3)ncnc2s1`, the inhibition is 87.6% (active).
For the molecule `O=C(/C(=C/c1cccc(Cl)c1)c1nc2ccccc2[nH]1)c1ccccc1`, the inhibition is 84.4% (active).
As to `CC1=C(C(=O)N2CCOCC2)CC(CC(=O)NCc2cccc3ccccc23)C(=O)N1CCC1=CCCCC1` (stereo not drawn), the inhibition is -2.5%.
Regarding `COc1ccc(C2=NS(=O)(=O)N(C)C(C(=O)NC(C)c3ccccc3)=C2)cc1` (stereo not drawn), the inhibition is -1.4%.
Consider `COc1ccc(CCOC(=O)CNC(=O)c2ccc(Cl)cc2Cl)cc1`, for which the inhibition was 1.4%.
Under `Cc1ccc(C)c(NC(=O)COC(=O)c2nn(C)c(=O)c3ccccc23)c1` stands 1.4%.
Under `COc1ccccc1CNC(=O)CCn1c(=O)sc2ccccc21` stands 0.2%.
With `CCCCOC(=O)CNc1nnc(SCC(=O)OCC)[nH]c1=O`, the inhibition was 77.3% (active).
For `C=C1c2c(Cl)ccc(O)c2C(O)=C2C(=O)[C@]3(O)C(O)=C(C(N)=O)C(=O)[C@@H](N(C)C)[C@@H]3[C@@H](O)C12` (stereo partly drawn), the inhibition is 80.1% (active).
For `O=C(Nc1cccc(C(F)(F)F)c1)c1ccc(N2CCNCC2)c([N+](=O)[O-])c1`, the inhibition is 69.8% (active).
Under `O=C1CCCc2nn(-c3ccccc3)nc21` stands 0.8%.
Under `CC1CCN(c2ccc(-c3ccc(NC(=O)c4ccco4)cc3)nn2)CC1` stands 0.3%; under `O=S(=O)(Nc1ccccc1Br)c1cccs1`, 1.3%; under `Cc1ccc2c(=O)cc(C(=O)NCCc3ccc(S(N)(=O)=O)cc3)oc2c1C`, -0.4%.
Next, `CCCCC(=O)NCc1ccc(F)cc1`: 0.7%; `O=C(Nn1cnc2ccccc2c1=O)c1ccc(F)cc1Cl`: 0.6%.
For `CCOC(=O)N1CCN(C(=O)c2ccc3c(c2)N(Cc2ccc(C)cc2)CCS3)CC1`, the inhibition was 89% (active).
As for `COc1ccc(C(=O)NCc2nnc(SCC(=O)Nc3cccc(OC)c3)o2)cc1`, the inhibition was -0.9%.
With `S=C(NCCc1ccccc1)N1CCn2cccc2C1c1ccncc1` (stereo not drawn), the inhibition was -5.1%.
As for `O=C(Nc1ccc2c(c1)OCCO2)C1CCCC1`, the inhibition is -1.6%.
In the case of `CC(C)(C)c1ccc(SCCc2ccncc2)cc1`, the inhibition is 105% (active).
For the molecule `Cc1cc(C)nc(NS(=O)(=O)c2ccc(N/C=C\C(=O)c3cccs3)cc2)n1`, the inhibition was -0.9%.
On to `Cc1cc(C)c(NC(=O)CS(=O)CC(=O)Nc2cccnc2)c(C)c1` (stereo not drawn), for which the inhibition is -1.4%.
Next, `COc1cc(C)c(Cl)cc1S(=O)(=O)n1ccnc1`: 0.5%; `O=C1NCCn2nc3ccccc3c21`: 2.9%.
Under `CSCCC1NC(=O)N(CC(=O)Nc2cccc(S(=O)(=O)N3CCCCCC3)c2)C1=O` (stereo not drawn) stands 1.2%.
Next, `CCCCCc1c(Cc2ccccc2)ncn1CCc1ccccc1OC`: 85.6% (active); `C=CCN(CC=C)S(=O)(=O)c1ccc(C(=O)Nc2nc3c(s2)CCc2ccccc2-3)cc1`: -1.2%; `Cc1ccc2nnn(Cc3cccc(C(C)(C)C)c3O)c2c1`: 93.7% (active).
On to `NNC(=O)COc1ccc(C2SCCS2)cc1`, for which the inhibition is -1%.
For `Cc1cc([N+](=O)[O-])c(NC2CCCCC2)c([N+](=O)[O-])c1`, the inhibition is 0.6%.
Take `CCc1nc2c(OCc3ccc(C(F)(F)F)cc3)cccn2c1N(C)C(=O)CC(C)C`: the inhibition is 0.1%.
Next, `CN(CC(=O)Nc1ccc(Cl)cc1)CC(=O)Nc1cccc2ccccc12`: 0.6%.
As to `COc1ccc(N2CC(C(=O)NCCN3C(=O)S/C(=C\c4cccnc4)C3=O)CC2=O)c(OC)c1` (stereo not drawn), the inhibition is -0.2%.
`Cc1ccc(NC(=O)CN(C)CC(=O)Nc2cccc(F)c2)cc1[N+](=O)[O-]`: the inhibition is 97.2% (active).
Take `CC(NC(=S)Nc1ccccc1)C1COc2ccccc2O1` (stereo not drawn): the inhibition was 83.4% (active).
Take `O=C(C[C@H]1C[C@@H]2c3cc(NC(=O)C4CCC4)ccc3O[C@@H]2[C@H](CO)O1)NC1CCCCC1`: the inhibition was -0.5%.
Under `COc1cccc(C(C(=O)NC2CCCC2)N(C(=O)c2ccco2)c2cccc(C(C)=O)c2)c1OC` (stereo not drawn) stands -2.4%; under `CC(C)(C)c1ccc(S(=O)(=O)N2CCN(C(=O)c3ccc4c(c3)C(=O)N(Cc3ccncc3)C4=O)CC2)cc1`, 32.6%; under `CCN(CC)CCOC(=O)c1ccc(NC(=O)CNC(=O)c2ccccc2)cc1`, -3.4%.
As to `O=c1c2cc(Br)ccc2nc(-c2cccc(Cl)c2)n1O`, the inhibition is 0.6%.
Under `COCc1nnc(NC(=O)CS(=O)(=O)Cc2ccccc2)s1` stands 0.4%; under `Cc1cccc(NS(=O)(=O)c2ccc([N+](=O)[O-])cc2)n1`, 0.2%.
Under `CC(C)(C)C(=O)NC(NC(=S)Nc1ccc(S(N)(=O)=O)cc1)C(Cl)(Cl)Cl` (stereo not drawn) stands -2.5%; under `O=C(c1ccc(Cl)cc1)c1ccc(OCC(O)CN2CCCCC2)cc1` (stereo not drawn), 96.3% (active); under `COC(C[C@H](O)CC(=O)COCc1ccccc1)OC`, -0.4%.
As for `O=C(NC(=S)N1CCCCC1c1cccnc1)c1ccccc1` (stereo not drawn), the inhibition was -1.5%.
For `Cc1ccc(-n2ncc3c2CC(C)(C)CC3NC(=O)CCc2cnn(C)c2)cc1` (stereo not drawn), the inhibition was -0.7%.
Next, `CC(=O)Nc1ccc(NC(=O)COc2ccccc2C(=O)Nc2cccc(Cl)c2Cl)cc1`: 6.8%; `O=C(c1cc(-c2ccc(O)cc2)on1)N1CCOCC1`: -1.3%.
Take `COc1ccc(-c2n[nH]c3c2CN(C(=O)c2ccc(F)cc2)CC3)cc1`: the inhibition was 1.2%.
Turning to `CNS(=O)(=O)c1ccc(C(=O)NCC(=O)NCCc2ccc3c(c2)OCCO3)cc1`, the inhibition is -1.7%.
Turning to `COc1cc(Cl)c(C)cc1NC(=O)CSc1nnc(CN2CCCC2)o1`, the inhibition was -2%.
Under `ONC(=Nc1ccc(Cl)cc1)c1ccccc1Cl` stands 1%; under `O=C(O)CCCC(=O)Nc1ccc(Oc2cccc(C(F)(F)F)c2)nc1`, 0.9%; under `Cc1ccc(NC(=O)CCNC(=O)c2ccc([N+](=O)[O-])cc2)cc1S(=O)(=O)N1CCOCC1`, -1.6%.
Under `C=CCC1(CC=C)CCCN1C(=O)c1cc(COc2ccc(-n3cncn3)cc2)on1` stands 105% (active); under `COC(=O)c1ccc2c(c1)S(=O)(=O)NC(=NCCCN1CCOCC1)S2`, 0.8%.
Consider `Cc1ccc(Oc2cc(NC(=O)CCCn3nc(C)c([N+](=O)[O-])c3C)cc([N+](=O)[O-])c2)cc1`, for which the inhibition was 40.9%.
Next, `O=C(NC(Nc1nc2ccc([N+](=O)[O-])cc2s1)(C(F)(F)F)C(F)(F)F)c1ccccc1`: 93.7% (active).
Next, `O=C(CN(C(=O)CCC(=O)Nc1nccs1)c1ccc(F)cc1)NCc1ccc2c(c1)OCO2`: -0.8%; `CN(c1ccccc1)S(=O)(=O)c1cccc(NC(=O)Cc2ccc(Cl)cc2)c1`: 61.7% (active); `CCCCCc1c(-c2ccc(OC)c(OC)c2)ncn1CCc1ccccc1OC`: 5.6%.
Next, `COc1ccc(-c2onc(C)c2-c2ccc3c(c2)OCCO3)c(O)c1`: 3.2%; `COc1cccc(CNc2nc(NCc3cccs3)nc3ccsc23)c1`: 77.8% (active); `c1ccc(-c2cn3c(n2)CCc2ccc4cccnc4c2-3)cc1`: -2%.
For the molecule `CCCOCC(O)CC(CC)C(=O)NNC(=S)Nc1ccccc1` (stereo not drawn), the inhibition was 1.7%.
Under `CN(C)CCn1c2c(c(SCC(=O)NCc3ccccc3)nc1=O)CCC2` stands -1%; under `CC(C)(C)c1cc[n+](-c2[nH]c(=O)sc2/C=N/N=C(\[O-])c2ccccc2)cc1`, -1.9%.
As to `CC(C)(C)NC(=O)NC(=O)COC(=O)Cc1c(F)cccc1Cl`, the inhibition was 2%.
For `O=C(NNC1=C(C(=O)C(F)(F)F)CCC1)c1ccncc1`, the inhibition is 0.3%.
Under `CCN(CC)S(=O)(=O)c1ccc(N2CCCC2)c(NS(=O)(=O)c2cccs2)c1` stands -2.4%.
`Cc1cc(C(=O)NC2CC(C)(C)Cc3c2cnn3-c2ccccc2)n[nH]1` (stereo not drawn): the inhibition was -0.7%.
Next, `O=C(CCN1C(=O)COc2ccccc21)NCCCN1CCN(c2ccc(F)cc2)CC1`: -0.5%.
Under `O=C(COC(=O)c1cnccn1)Nc1ccc(Cl)cc1C(F)(F)F` stands -0.1%; under `COc1ccc(C(C)(O)c2nc(-c3cc(F)cc(F)c3)cs2)cc1` (stereo not drawn), 1.2%.

The values above are taken from PubChem BioAssay AID602449 (Sanford-Burnham Center for Chemical Genomics, 2012).
